According to PubChem BioAssay:
Unmarked numbers belong to inactive results. Active and inactive are the calls of the source.

test: plasmodial surface anion channel blockers, osmotic lysis – cell-based, P. falciparum Indochina, OD700, 2 h, primary screen (AID 1155);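 further: lysis reports solute entry through the parasite surface anion channel PSAC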; conditions: P. falciparum Indochina infected erythrocytes, higher = more signal, called active from +8 up or from −8 down

SMILES | z-score
Cc1cc(C)c(-c2cc([C@H](C)ON=C[C@@H](C)[C@H](OCc3ccccc3)C(C)C)on2)c(C)c1 | 0.541
CC(CCN1CCCCc2nc(C)c(C)cc21)=NO[C@H](C)c1cn([C@@H]2COC[C@H]2O)nn1 | 0.406
COC(=O)[C@H](C)NC(=O)CCC1CC(OC(=O)NCc2ccc3c(c2)OCO3)CC2(CCCC(COC(=O)NCc3ccccc3)O2)O1 (stereo partly specified) | 0.0056
CC(=O)OC[C@H]1O[C@H](C#CCC2CCCCC2)C=C[C@@H]1OC(C)=O | 0.138
CN1CCc2nc(-c3ccccc3)c(-c3ccccc3)cc2C1 | -0.0787
CO[C@H]1COC(=O)CCC[C@H](C)[C@H](OC)COC(=O)CC=C[C@@H]1C | -1.26
COCOc1ccc(Br)cc1C(=O)C=Cc1ccc2c(c1)OCO2 | -0.0749
CCN1C(=O)[C@H]2[C@H]3[C@H](O)[C@H](O)CC(=NO[C@@H](C)c4cc(-c5c(C)cc(C)cc5C)no4)[C@@H]3CC[C@H]2C1=O | 0.496
C[C@@H](c1ccccc1)N1C(=O)[C@H]2[C@H]3[C@H](O)[C@H](O)CC(=NNC(=O)OCc4ccccc4)[C@@H]3CC[C@H]2C1=O | 0.461
CO[C@H]1COC(=O)CCC[C@H](C)[C@@H](OC)COC(=O)CC=C[C@@H]1C | -1.22
CO[C@H]1COC(=O)CC=C[C@H](C)[C@H](OC)COC(=O)[C@@H](C)NC(=O)CC=C[C@@H]1C | -1.35
CC(CCN1CCCc2nc(C)c(C)cc21)=NOC[C@@H](C)[C@H](OCc1ccccc1)C(C)C | -1.75
COc1ccc(COC(=O)NN=C2C[C@@H](O)[C@@H](O)[C@@H]3[C@@H]4C(=O)N([C@@H](C)c5ccccc5)C(=O)[C@@H]4CC[C@H]23)cc1 | 0.805
C=C(C)C(=O)OC[C@H]1CN2[C@@H](CC[C@@H](C)[C@@H]2c2ccc(Br)cc2)C(=O)O1 | -0.0269
O=C1[C@H]2[C@H]3[C@H](O)[C@H](O)CC(=NOC[C@@H](O)COCc4ccco4)[C@@H]3CC[C@H]2C(=O)N1Cc1ccc2c(c1)OCO2 | 4.77
O=C(NN=C1C[C@@H](O)[C@@H](O)[C@@H]2[C@@H]3C(=O)N(c4ccc(F)cc4F)C(=O)[C@@H]3CC[C@H]12)OCc1ccccc1 | 1.29
CC(=O)OC[C@H]1O[C@H](CC=NOC[C@@H](O)COCc2ccco2)C=C[C@@H]1OC(C)=O | -0.161
CCN1C(C)=C(C(=O)OC)[C@@H](c2ccccc2)N2C(=O)[C@](O)(C(=O)OC)CC(C(C)=O)=C12 | 0.893

SMILES | z-score
CC(C)CON=C1C[C@@H](O)[C@@H](O)[C@@H]2[C@@H]3C(=O)N([C@@H](C)c4ccccc4)C(=O)[C@@H]3CC[C@@H]12 | 0.63
COC(=O)CC=C1c2ccccc2[C@H](OC)[C@H]1C | 0.269
CC(=O)OC[C@H]1O[C@H](CC=NOC[C@@H](O)[C@H]2O[C@@H]3OC(C)(C)O[C@@H]3[C@H]2O)C=C[C@@H]1OC(C)=O | 0.274
C#CCCCON=C1C[C@@H](O)[C@@H](O)[C@@H]2[C@@H]3C(=O)N(C[C@@H]4CCCO4)C(=O)[C@@H]3CC[C@H]12 | 0.189
CCN1C(=O)[C@H]2[C@H]3[C@H](O)[C@H](O)CC(=NNC(=O)OCc4ccccc4)[C@H]3CC[C@H]2C1=O | 0.322
C[C@@H]1CC[C@H]2C(=O)OC(Cc3ccccc3)CN2[C@H]1c1ccc(Br)cc1 (stereo partly specified) | 0.728
CC(C)=NOC(C)CN1CCCCc2nc(C)c(C)cc21 (stereo unspecified) | -0.16
COC(=O)[C@@H]1CC[C@H](C)[C@@H](c2ccc(C)cc2)N1C(=O)c1ccc(C=NOC[C@@H](O)[C@H]2O[C@@H]3OC(C)(C)O[C@@H]3[C@H]2O)cc1 | 0.364
CCOC(=O)[C@H](Cc1ccccc1)NC(=O)CCC1CC(OC(=O)NCc2cccc3ccccc23)CC2(CCCC(COC(=O)NCCc3ccccc3OC)O2)O1 (stereo partly specified) | 0.185
CON=C[C@@H](OC)[C@H](C)C=CCC(=O)OC | 0.325
O=C(NCCC[N+]1=CC=NC1c1ccccc1)N1CCCc2nc(-c3ccc(Br)cc3)ccc21 (stereo unspecified) | 0.705
COc1cccc([C@H](O)Cn2cc(-c3ccc(CON=C(C)C)cc3)nn2)c1 | 12.2 (active)
C=CC[C@@H]1C=C[C@H](Oc2ccc(C)cc2)[C@@H](COC(=O)NCc2cccc3ccccc23)O1 | 0.852
COC(=O)[C@H](C)NC(=O)CCC1CC(OC(=O)NCCc2ccc(F)cc2)CC2(CCCC(COC(=O)NCCOc3ccccc3)O2)O1 (stereo partly specified) | -0.257
CO[C@@H](C(C)C)[C@@H](C)C1OC(=O)CC1O (stereo partly specified) | 0.0974
CO[C@@H]1C=CCC(=O)N[C@@H](C)C(=O)OC[C@@H](NS(=O)(=O)c2ccc(C)cc2)[C@H](C)C=CCC(=O)OC[C@H]1C | 0.149
O=C1[C@H]2[C@H]3[C@H](O)[C@H](O)CC(=NO[C@@H]4O[C@H](CO)[C@@H](O)[C@H](O)[C@H]4O)[C@@H]3CC[C@H]2C(=O)N1C1CCCCC1 | 0.636
CCOC(=O)[C@H](CC(C)C)NC(=O)CCC1CC(OC(=O)NCc2ccc3c(c2)OCO3)CC2(CCCC(COC(=O)NCCOc3ccccc3)O2)O1 (stereo partly specified) | -0.35
